ChEMBL document CHEMBL3988442, “University of Dundee, Small-Polar-MMV Screening Library” (2021)

The molecules below were run on Trypanosoma cruzi (assay: Trypanosoma cruzi phosphomannomutase and mannose-1-phosphate guanylyltransferase assay). Conditions: 10 µM.
Assay type: functional
Design: scale not given: direction of the effect not stated beside the values

SMILES	Percent Effect
CCC1CN(c2nnc(C)c(C)c2C#N)CCO1 (stereo not given)	6.96%
COC(=O)c1ccccc1NC(=O)c1nc2ccccc2n(C)c1=O	5.82%
CCn1cnnc1C1CCN(C(=O)c2ccc(C(=O)OC)s2)CC1	-4.87%
COc1ccc(NC(=O)CNc2cccc3c2CCCC3)c(OC)c1	-5.57%
Cc1ccc(N2CCCC(NCc3cccc4c3OCCO4)C2)nn1 (stereo not given)	-1.23%
Cc1nc(CN2C(=O)C[C@@H]3[C@@H]2CCN3C(=O)C2CCOCC2)cs1	4.17%
Cc1cnn(CC2CCCCN2CCC(=O)Nc2cc(C)on2)c1 (stereo not given)	0.308%
COCC(=O)N1CCC2(CC1)COCCN2CCN(C)C	-1.93%
CCc1n[nH]c(C2CN(Cc3nccn3CC)CCO2)n1 (stereo not given)	2.45%
CCOc1cccc(NS(=O)(=O)c2cc(C)c(C(=O)O)s2)c1	7.72%
CCCNC(=O)c1sc(Nc2ccc(Cl)cn2)nc1C	4.13%
CC(C)c1ncc2c(n1)CN(Cc1nc(Cc3ccccc3)no1)CC2	2.69%
CS(=O)(=O)NC1CCN(C(=O)NCCNc2ccccn2)CC1	-10.7%
OCC1CCCN1c1cc(NCc2ccc(Cl)s2)ncn1 (stereo not given)	-1.95%
COc1cc(CCC(=O)NC2CC2)ccc1OCC(F)(F)F	-10.4%
CCS(=O)(=O)c1ccc(N2CCC(NC(C)=O)CC2)cc1	-3.21%
CC(=O)c1cn(CCC(=O)N[C@H](C(=O)O)C(C)C)c2ccccc12	-2.95%
CCS(=O)(=O)c1ccc(N2CCC(NC(=O)c3cnn(C)c3)CC2)cc1	10.2%
Cc1nc[nH]c1-c1nc2cc(S(=O)(=O)N3CCCC3)ccc2n1C	6.86%
CCN(CCn1cccn1)Cc1nc(-c2ccccc2F)oc1C	-0.68%
